# Source: PubChem BioAssay
# An excerpt weighted towards active compounds, which were near 7.7% of everything screened.
# TbPYK inhibitor = blocks Trypanosoma brucei pyruvate kinase; Q57TT1; TbPYK enzyme, Kinase-Glo Plus ATP luminescence, 45 min; Potency, µM (highest dose often 76.8 µM), inactives show at the top dose activity, negative = inhibition, most hits filed as inhibitors; 410,000 tested, 0.12% active; AID 624173; note: potency is the fitted concentration of half-maximal effect; nearly all actives have a fitted effect of over 50% in size
#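 In this concentration-response screen, enzyme-free wells defined baseline while DMSO plates tracked drift. Each reaction combined TbPYK, substrate, compound and 130 uM ADP for 45 min at room temperature. Kinase-Glo Plus luminescence gave the signal.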
# RE007 growth inh = less growth of the S. pombe RE007 Vpr strain; S. pombe RE007 Vpr strain, BacTiter-Glo ATP luminescence, 24 h; Potency, µM (highest dose often 92.2 µM), without a hit: at the highest dose activity change, negative = less growth, hits mostly inhibitors; 360,000 tested, 0.21% active; AID 651644; active = well fitted falling curve with a large enough effect; inconclusive = small, poorly fitted or top-dose-only effect; inactive = no such curve, though single readings can be large or run the other way; note: potency is the fitted concentration of half-maximal effect; nearly all actives have a fitted effect of over 50% in size
#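 Fission yeast RE007 carrying one integrated HIV-1 vpr copy, seeded at OD 0.01 in PMG+AL medium with 23 nL pinned compound. Grown 24 h at 30 degrees; viability read by BacTiter-Glo luminescence after 5 min.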
# FMDV antiviral = antivirals against foot and mouth disease virus. 410,000 tested, 1.2% active. Potency, µM (top dose mostly 57.9 µM), inactives show at the top dose activity change, negative = inhibition, hits mostly inhibitors. FMDV antiviral cell-based qHTS; calls by dose curve; tested in HEK293T cells; note: read-out not given here; potency is the fitted concentration of half-maximal effect; nearly all actives have a fitted effect of over 45% in size
# HCMV antiviral = blocks human cytomegalovirus replication; HFF cells, HCMV-luciferase reporter, 72 h; stronger effect = lower value; activity change, negative = inhibition, % at 57.5 µM; 410,000 tested, 4.5% active; AID 1259415; in the data active = activity change below about -60%; inconclusive = no clear call, values can overlap the other calls; inactive = above about -39%
#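 Screen run at 2 compound doses on HFFs infected with reporter HCMV, MOI 1 PFU/cell. Luciferase activity from cell lysates at 72 h post infection gave inhibition relative to buffer-only and Salinomycin wells.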
# Giardia FBPA inh = blocks Giardia fructose-bisphosphate aldolase activity | A8B2U2 | purified Giardia FBPA | Potency, µM (series often up to 59.6 µM), for inactives: top-dose activity, negative = inhibition, most hits filed as inhibitors | 290,000 tested, 0.71% active; note: potency is the fitted concentration of half-maximal effect; nearly all actives have a fitted effect of over 55% in size
# Target sequence (A8B2U2 whole entry, looked up): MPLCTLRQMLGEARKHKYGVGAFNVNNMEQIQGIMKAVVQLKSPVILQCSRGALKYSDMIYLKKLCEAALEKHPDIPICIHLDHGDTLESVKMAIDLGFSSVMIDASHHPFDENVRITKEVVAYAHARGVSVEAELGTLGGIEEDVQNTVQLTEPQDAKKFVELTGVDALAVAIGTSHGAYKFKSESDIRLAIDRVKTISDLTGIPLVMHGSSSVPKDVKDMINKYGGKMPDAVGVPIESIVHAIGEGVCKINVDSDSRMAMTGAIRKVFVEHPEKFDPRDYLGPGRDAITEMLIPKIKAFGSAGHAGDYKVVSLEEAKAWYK
#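 Giardia FBPA (40 nM reagent) was preincubated 10 min at RT with compound (up to 57.5 uM final), then substrate plus GAPDH/TPI/NAD/arsenate coupling system with diaphorase/resazurin was added; resorufin fluorescence (525/598 nm) was read after 20 min.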
# Sm TGR block = S. mansoni TGR enzyme inhibition; purified TGR, DTNB reduction, TNB absorbance 405 nm; Q962Y6; 360,000 tested, 3% active; AID 485364; Potency, µM (highest dose often 114 µM), for inactives: at the highest dose activity change, negative = inhibition, hits mostly inhibitors; note: potency is the fitted concentration of half-maximal effect; nearly all actives have a fitted effect of over 60% in size
#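 Kinetic colorimetric format: TGR-catalysed, NADPH-driven DTNB reduction monitored via TNB absorbance. Enzyme dispensed at 20 nM; compound exposure 15 min at room temperature before reaction start.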
# Starred values were filed as active, the others as inactive; ? = inconclusive; · = no result given; + = active, no number; ! = a repeat was not active; [ ] = dose if it differs, or a comment. Unless noted, calls come from the whole dose curve; as a rule, active = well fitted curve in the direction sought with a large enough effect; inconclusive = small, poorly fitted or top-dose-only effect, or another doubt; inactive = no such curve, though single readings can be large; an effect the other way counts as inactive or inconclusive. % is set by controls: 0 for no effect and ±100 for the full control effect.
SMILES,TbPYK inhibitor,RE007 growth inh,FMDV antiviral,HCMV antiviral,Giardia FBPA inh,Sm TGR block
O=C(c1ccc(CSc2nc3ccncc3[nH]2)cc1)N1CCCCC1,-5%,-7%,-14%,10,-21%,-1%
O=C(O)c1cc(-c2ccco2)nc2ccccc12,?,-19%,4%,13,?,?
CN1CCc2c(sc(NC(=O)CSc3ccc(F)cc3)c2-c2nc3ccccc3s2)C1,-9%,·,-11%,-16,·,-17%
O=C(c1ccc(CS(=O)c2ccccc2Cl)o1)N1CCN(c2cccc(Cl)c2)CC1 (centres undefined),0%,·,-19%,-93*,·,5%
CCS(=O)(=O)N1CC2(C1)CN(S(=O)(=O)c1ccc(C)cc1)[C@@H](CO)c1[nH]c3cc(OC)ccc3c12,·,·,·,3,·,·
CCCc1nc(Cl)c(C#N)c2c1CCCC2,-1%,9%,-8%,-38,8%,25µM*
COC(=O)Cc1c(C)c2ccc3c(c2oc1=O)CN(Cc1ccc(Cl)cc1)CO3,-1%,·,-10%,-16,·,-1%
Cc1cccc(S(=O)(=O)c2c(N)n(Cc3ccco3)c3nc4ccccc4nc23)c1,-10%,0%,25%,·,-2%,18µM*
Cc1cc(C)c(C#N)c(SCc2ccccc2)n1,-7%,-22%,-13%,-3,-3%,-1%
COc1ccc(-n2c(COc3ccccc3)n[nH]c2=S)cc1,11µM*,17%,-5%,22,?,2%
Cc1ccc(OCC(=O)Nc2ccc3c(c2)nc(CCN2CCCCC2)n3C)cc1,-2%,-1%,-15%,-72*,-16%,-4%
CCCOc1cc(C)nc(-c2ccccc2O)n1,-9%,-15%,5%,-65*,5%,6%
Cc1ccc2sc(N(CCCN(C)C)C(=O)CCS(=O)(=O)c3ccccc3)nc2c1C,-25%,-11%,32µM*,0,-7%,7.1µM*
Nc1c(-c2ccccc2)c(CSc2nc3ccccc3[nH]2)nn1-c1ccc(Cl)cc1,-7%,6%,0%,-39,3%,-12%
c1csc(-c2nc3ccccn3c2NC2CCCCC2)c1,3%,-19%,?,-30,-2%,1%
COc1ccc(N2CCN(CCCNC(=O)c3cc(Nc4ccccc4OC)nc4ccccc34)CC2)cc1,-12%,·,?,?,·,-6%
CC(C)CN1CCC(CN2C(=S)NC[C@@H]2Cc2ccccc2)CC1,·,·,·,-18,·,·
C=CCn1cc(C(=O)NCc2ccc3c(c2)OCO3)c(=O)c2cc(S(=O)(=O)N(CC)CC)ccc21,-1%,-4%,-15%,-5,-1%,13%
O=C(NCc1ccc(F)cc1)C1CC(=O)N(Cc2ccco2)C1 (centres undefined),-9%,1%,-1%,14,·,40µM*
O=C(NC(=S)Nc1ccc(S(=O)(=O)Nc2nccs2)cc1)c1ccccc1,-5%,4%,35%,-35,-24%,35µM*
CCc1ccc(C(C(=O)NC2CCCC2)N(C(=O)/C=C/C(=O)Nc2cc(C)on2)c2ccccc2C)cc1 (centres undefined),-1%,-12%,26%,-10,0%,6%
COc1cc(/C=C/c2nc(C#N)c(N3CCN(C)CC3)o2)cc(OC)c1OC,1%,·,-1%,69,·,1%
Cc1ccc(NC(=O)CSc2nncn2C)c(C)c1,-2%,·,-16%,-105*,·,2%
Cc1oc(-c2cccc(Br)c2)nc1CN1CCC(C(=O)NCc2ccccc2)CC1,4%[15.4 µM],·,-6%,0,·,16%
Cc1ccc2nsnc2c1NC(=O)c1ccc(-c2cc(Cl)ccc2Cl)o1,4%,-7%,?,?,-25%,40µM*
SMILES,TbPYK inhibitor,RE007 growth inh,FMDV antiviral,HCMV antiviral,Giardia FBPA inh,Sm TGR block
O=C(N/N=C/c1ccc(N2CCCCC2)o1)C(O)(c1ccccc1)c1ccccc1,·,·,·,·,-26%,22µM*
CCC1Oc2ccc(C)cc2N(CC(=O)N(Cc2ccncc2)Cc2ccco2)C1=O (centres undefined),-3%,12%,0%,27,4%,22µM*
Cc1cccc(-c2nnc(SCc3cc(=O)c4cccc(Cl)c4[nH]3)n2C)c1,-6%,·,25µM*,?,·,1%
COc1cccc(C2=CC(c3ccc(OC)c(OC)c3OC)n3nnnc3N2)c1 (centres undefined),-11%,-1%,3%,-8,?,?
C=C1CCN(C(CC(C)C)C(=O)Nc2ccc(OC)cc2)S(=O)(=O)c2ccccc21 (centres undefined),·,·,·,·,-18%,·
Cc1cccc(CSc2ncc(Cl)c(C(=O)Nc3sc4c(c3C(N)=O)CCCC4)n2)c1,1%,·,-14%,6,·,3%
Cc1ccc(S(=O)(=O)NCC(c2cccnc2)N2CCOCC2)cc1 (centres undefined),1%,-1%,0%,-79*,1%,-4%
COc1ccc(S[C@]2(C(=O)N3CCCC3)CC(=O)N(c3ccc(Cl)cc3)[C@@H]2c2ccc(OC)cc2)cc1,·,·,·,-20,·,·
CCOc1ccc2nc(NC(=O)CSc3nc4c(c(=O)n(C)c(=O)n4C)n3C(C)C)sc2c1,-2%,-6%,22µM*,-1,8%,0%
COc1ccc(N2CCN(C(=O)C(C)n3c(=O)cc(C(F)(F)F)c4c(C)nn(C)c43)CC2)cc1 (centres undefined),-5%,·,?,1,·,-8%
COc1ccc(NC(=O)CCn2cccn2)cc1OC,-4%,·,-10%,25,·,12%
CCN(CC)C(=O)N1c2ccccc2C=Cc2ccccc21,-4%,12%,?,-81*,1%,5%
Cc1cccc(C)c1NC(=S)NC(C)CCc1ccccc1 (centres undefined),-3%,5%,9%,-17,8%,-11%
CCn1c2ccccc2c2cc(CN3CCN(Cc4cc(OC)c(O)c(OC)c4)CC3)ccc21,5%,·,-12%,?,·,35µM*
CCOC(=O)c1ccc2c(c1)n(CC)c(/C=C/N(C)c1ccccc1)[n+]2CC,-12%,7%,?,-100*,2%,-1%
CCOC(=O)c1cccc(NC(=O)c2cnc3sc(N4CCOCC4)nn3c2=O)c1,5%,·,?,-6,·,13%
O=C(Nc1ccc(Br)cn1)c1ccc(Br)s1,1%,-4%,1%,-99*,3%,-23%
O=C(Nc1ccc(S(=O)(=O)N2CCCCC2)cc1)c1ccc(CN2CCOCC2)cc1,2%,-4%,·,·,0%,4%
Nc1nonc1-n1nnc(C(=O)N/N=C/c2cc(Br)cs2)c1-c1ccccc1,3%,1%,-22%,-69*,8%,11%
